From PubChem BioAssay (NCI)
This is part of a sample that, as a whole, favours compounds with a hit. Of some 79,000 tested, about 15% had one in any assay. The source made the active and inactive calls. Rule as the data show it: active = growth inhibition above about 70%; inactive = the rest.

Columns and labels:
[1] = NCI Yeast Anticancer Drug Screen. Data for the rad50 strain (AID 155);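 also: 0% = growth of vehicle-only cultures of the same strain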; conditions: S. cerevisiae rad50 strain growth inhibition; at 50.0 µM; stronger effect = higher value
Procedure, shortened: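 Genetically altered yeast (DNA repair pathway); compound treatment; growth inhibition vs vehicle ctrl.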

[2] = NCI Yeast Anticancer Drug Screen. Data for the mec2-1 strain (AID 157); conditions: S. cerevisiae mec2-1 strain, at 50.0 µM, stronger effect = higher value
Procedure, shortened: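 mec2-1 yeast strain, carrying an alteration in DNA damage repair or cell cycle control, was exposed to compounds; growth inhibition was measured relative to vehicle-treated controls.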

[3] = NCI Yeast Anticancer Drug Screen. Data for the sgs1 mgt1 strain (AID 161);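 also: 0% = growth of cultures given vehicle only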; conditions: S. cerevisiae sgs1 mgt1 strain, at 50.0 µM, stronger effect = higher value
Procedure, shortened: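 Compounds are added to genetically altered yeast, and growth is compared with cultures given vehicle alone to give percent inhibition.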

[4] = NCI Yeast Anticancer Drug Screen. Data for the cln2 rad14 strain (AID 165);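 also: 0% = growth equal to vehicle treated cultures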; conditions: S. cerevisiae cln2 rad14 strain, at 50.0 µM, stronger effect = higher value
Procedure, shortened: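 Yeast carrying cln2 and rad14 alterations (cell cycle control and DNA damage repair) were exposed to compounds. Growth inhibition was measured against vehicle-treated controls.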

[5] = NCI Yeast Anticancer Drug Screen. Data for the bub3 strain (AID 167); conditions: S. cerevisiae bub3 mutant strain, at 50.0 µM, stronger effect = higher value
Procedure, shortened: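 Yeast carrying a defined mutation is treated with each compound, and growth is compared with that of vehicle-exposed cells to give inhibition.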

[6] = NCI Yeast Anticancer Drug Screen. Data for the mlh1 rad18 strain (AID 175); conditions: S. cerevisiae mlh1 rad18 strain growth inhibition; at 50.0 µM; stronger effect = higher value
Procedure, shortened: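 Growth inhibition of the yeast strain was measured after compound exposure and expressed relative to vehicle-treated controls. The strain carries defined defects in DNA damage repair.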

Measured: growth inhibition

CCCCN1C(=O)CC(=O)N(c2ccccc2)C1=O
inactive: [1] -8.55% | [2] -28% | [3] -3.8% | [4] 14.3% | [5] -14.4% | [6] -4.35%

O=C(CC(=O)C(F)(F)F)c1ccco1.[Fe]
inactive: [1] 32.6% | [2] 21.3% | [3] 0.5% | [4] 6.9% | [5] 6.55% | [6] 14.7%

[Cu+2].[NH-]c1ccccc1C(=O)O.[NH-]c1ccccc1C(=O)O
inactive: [1] -34.8% | [2] -21.8% | [3] -13.9% | [4] -87.7% | [5] -27.1% | [6] -52.4%

COC(=O)C1=C(C)NC(C)=C2C(=O)Oc3ccccc3C12 (configuration not stated)
inactive: [1] 4.75% | [2] -9.65% | [3] -7.5% | [4] 6.6% | [5] -6.8% | [6] 1.4%

O=C(CF)Nc1ccc([N+](=O)[O-])cc1
inactive: [1] -12.4% | [2] -7.25% | [3] -6.25% | [4] -15.7% | [5] 0.2% | [6] 9.1%

O=[N+]([O-])/C=C\c1c[nH]c2ccc(OCc3ccccc3)cc12
inactive: [1] 52.5% | [2] 30.8% | [3] 53.4% | [4] 45.4% | [5] 55.5% | [6] 40.9%

O=C(CC(=O)C(F)(F)F)c1cccs1.O=C(CC(=O)C(F)(F)F)c1cccs1.O=C(CC(=O)C(F)(F)F)c1cccs1.[Gd]
inactive: [1] 29.8% | [2] 26.2% | [3] 26.9% | [4] -3.25% | [5] 44% | [6] 15.9%

Oc1ccccc1C=NCCN=Cc1ccccc1O
inactive: [1] -15.2% | [2] -11.6% | [3] -1.1% | [4] -41.2% | [5] -9.2% | [6] 31.8%

S=P(N1CCCCC1)(N1CCCCC1)N1CCCCC1
inactive: [1] -6.95% | [2] -6.8% | [3] -3.15% | [4] -17.8% | [5] -4.2% | [6] -7.1%

CCCCC(C(=O)NN)P(=O)(OCC)OCC (configuration not stated)
inactive: [1] -0.9% | [2] -5.2% | [3] 15.8% | [4] -14.7% | [5] -1.95% | [6] 0.95%

CC(Cl)CN1CCCCC1 (configuration not stated) (tested in a mixture with another compound)
inactive: [1] 15.2% | [2] 1.25% | [3] 23.8% | [4] 7.75% | [5] 3.2% | [6] 17.9%

CCC12C=CCN3CCC4(C(=C(C(=O)OC)C1)Nc1ccccc14)[C@H]32 (some centres not stated)
inactive: [1] 6.7% | [2] 6% | [3] 6% | [4] -8% | [5] 7.25% | [6] 0.8%

COc1ccc(C(CC(=O)O)CC(=O)c2ccc(N(CCCl)CCCl)cc2)cc1 (configuration not stated)
active: [4] 74.7% | [5] 87.3%
inactive: [1] 54% | [2] 22.7% | [3] 24.8% | [6] 68.5%

O=[N+]([O-])c1cc(S(=O)(=O)F)cc(Cl)c1O
inactive: [1] -10.2% | [2] 1.6% | [3] 2.25% | [4] -3.7% | [5] -2.75% | [6] 8.45%

CCOP(=S)(OCC)OP(=S)(OCC)OCC
inactive: [1] -44.5% | [2] -50.4% | [3] -40.6% | [4] -13.9% | [5] -28.1% | [6] -42.1%

CCOC(=O)C(Cc1ccc(N(CCCl)CCCl)cc1)NC(=O)C(NC(C)=O)C(C)C (configuration not stated)
inactive: [1] 36.9% | [2] 13.3% | [3] 33.2% | [4] 17.4% | [5] 29.7% | [6] 28.4%

O=P(Nc1ccc2ccccc2c1)(Nc1ccc2ccccc2c1)N(CCCl)CCCl
inactive: [1] -4.3% | [2] -3.5% | [3] 4.7% | [4] 4.2% | [5] -12.3% | [6] -12.8%

CC1=C(C)CN(CCc2c[nH]c3ccccc23)C(C#N)C1 (configuration not stated)
inactive: [1] 0.6% | [2] 2.3% | [3] 3.95% | [4] 60.5% | [5] 11.9% | [6] 12.5%

N#CC1=C(C#N)C(=O)C(Cl)=C(Cl)C1=O
inactive: [1] 14.9% | [2] 24.9% | [3] 16.9% | [4] 8.7% | [5] 16.6% | [6] 29.2%

Cc1cc(-c2ccccc2)cc(-c2ccccc2)[o+]1
inactive: [1] 2.3% | [2] -2.55% | [3] 2% | [4] -23% | [5] 1% | [6] 4.25%

CC(C)COP(=O)(Cc1ccccc1)OCC(C)C
inactive: [1] 8.85% | [2] 5.65% | [3] -0.5% | [4] 11.8% | [5] 5% | [6] -6.2%

CC(C)OP(=O)(OC(C)C)C(=O)Nc1ccc(Cl)cc1
inactive: [1] -24.9% | [2] 16.1% | [3] 5.85% | [4] -29.9% | [5] 16.5% | [6] -8%

COc1cc(C=C2C(=O)NC(=O)NC2=O)ccc1O
inactive: [1] 1.85% | [2] -23.4% | [3] 5.05% | [4] 4.3% | [5] -2% | [6] 6.35%

O=C(NC(c1ccccc1)(c1ccccc1)c1ccccc1)N(CCCl)CCCl
inactive: [1] 5.95% | [2] 20.7% | [3] 12.9% | [4] 5.3% | [5] 39.5% | [6] -7.5%

N#CCCc1ccccc1
inactive: [1] -2.25% | [2] -7.95% | [3] -1.95% | [4] -12.8% | [5] -1.1% | [6] 0.65%

Cc1cc[n+](C)c(Cc2ccccc2)c1C
inactive: [1] -26.7% | [2] -11.1% | [3] -8.9% | [4] -26.1% | [5] -22% | [6] -28.9%

COc1c2occc2c(CCl)c2ccc(=O)oc12
inactive: [1] 26.6% | [2] 11.2% | [3] 14.3% | [4] 24.4% | [5] 5.8% | [6] 28.1%

O=C(O)Cc1ccc2c(c1)OCO2
inactive: [1] 20.9% | [2] -0.35% | [3] 28.1% | [4] 12.2% | [5] -11.3% | [6] 23.6%

CC(=N/O)/C(C)=N\O
inactive: [1] 21% | [2] 14.8% | [3] 5.7% | [4] 13.4% | [5] -0.4% | [6] 40.3%

CN1C(=O)c2ccccc2NC(=O)C12OC2c1ccccc1 (configuration not stated)
inactive: [1] -0.1% | [2] 18% | [3] 11.3% | [4] 10.2% | [5] 18.2% | [6] 8.15%

[Au].[NH-]CC[NH-].[NH-]CC[NH-]
inactive: [1] 9.45% | [2] -5.5% | [3] -17.4% | [4] -7.05% | [5] -0.55% | [6] -12.5%

Cc1ccc([NH-])cc1.Cc1ccc([NH-])cc1.[Cl][Pt+2][Cl]
inactive: [1] -31.7% | [2] -6.8% | [3] 3.95% | [4] -61.7% | [5] 3.55% | [6] -11.3%

CC(C(=O)c1ccccc1)N(C)C (configuration not stated)
inactive: [1] 2.15% | [2] -6.85% | [3] -4.2% | [4] -50.4% | [5] -19.7% | [6] 5.5%

COc1ccc(C(=O)O)cc1[N+](=O)[O-] (tested in a mixture with another compound)
inactive: [1] 9.25% | [2] 4.45% | [3] 5.55% | [4] 7.4% | [5] 11.4% | [6] 15.1%

CC(=O)CC(C)=O.CC(=O)CC(C)=O.[Co]
inactive: [1] -31.9% | [2] -41% | [3] -8% | [4] -133% | [5] -52.3% | [6] 0.7%

N#CC(CCN1CCC(Nc2ccccc2)(c2nnnn2C2CCCCC2)CC1)(c1ccccc1)c1ccccc1
inactive: [1] -13.8% | [2] -16.6% | [3] 3.75% | [4] -5.15% | [5] 4.05% | [6] -21.6%

Cc1ccccc1.[C-]#[O+].[C-]#[O+].[C-]#[O+].[W]
inactive: [1] -11.5% | [2] -1.2% | [3] 2% | [4] 28.2% | [5] 24.9% | [6] -8.05%

CCCCP(=O)(CCCC)CCCC.CCCCP(=O)(CCCC)CCCC.CCCCP(=O)(CCCC)CCCC.CCCCP(=O)(CCCC)CCCC.[Mn+2].[O-][Cl+3]([O-])([O-])O
inactive: [1] 13.3% | [2] -57.7% | [3] -24.6% | [4] -17.5% | [5] -21.9% | [6] -17.9%

[N-]=[N+]=CC(=O)c1ccc(Cl)cc1
inactive: [1] 34.5% | [2] 28.4% | [3] 14% | [4] -16.5% | [5] 50.1% | [6] 52.2%

COc1ccc2c(c1OC)C(=O)O[C@@H]2[C@H]1c2cc3c(cc2CCN1C)OCO3
inactive: [1] -8.75% | [2] -4.8% | [3] 0.95% | [4] 6.75% | [5] 4.8% | [6] -43.5%

CS(=O)(=O)NC(=O)CBr
inactive: [1] -26.1% | [2] -23.6% | [3] -12.8% | [4] 14.6% | [5] -29.4% | [6] -21.1%

NC(C/C=C/P(=O)(O)O)C(=O)O (configuration not stated)
inactive: [1] -20.4% | [2] -17.1% | [3] -14.8% | [4] 13.2% | [5] 19.9% | [6] -33%
